Laboratory results published in the supplement of paper PMC3484114.
± gives the standard deviation.

Tested on: OVCAR-3-derived ovarian cancer stem-like cells (spheroids)
Assay: cell growth relative to untreated control; higher = more growth (less inhibition)
Details: 2.29 µM; 96 h
In short: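 Percent growth was calculated against untreated wells once blanks were subtracted and Grubbs outliers removed. The cells were OVCAR-3 spheroid-derived stem-like cells, trypsinized and plated at 50,000 cells/mL in stem cell medium on ultra-low attachment 96-well plates for a 24 h preincubation. They were then exposed to compounds at 2.29 uM for 96 h at 37°C, 5% CO2, in 4 replicate wells, and viability was measured by TOX8 resazurin fluorescence (ex 560/em 590 nm) after 4 h.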

Q: With `C[C@@H]1CC[C@H]2C(C)(C)[C@H]3C[C@@]12CC[C@@]3(C)O` as the compound, how does the cell growth read?
A: 48.3 ± 7%

Q: With `CC(=O)/C(=C\c1cccc([N+](=O)[O-])c1)C(=O)Nc1ccccc1C` as the compound, how does the cell growth read?
A: 81.8 ± 22%

Q: With `CCC1CN2CCc3cc(OC)c(OC)cc3C2CC1CC1c2cc(OC)c(OC)cc2CCN1C(=O)C(Cc1c[nH]c2ccccc12)NC(=O)OC(C)(C)C` (configuration not stated) as the compound, how does the cell growth read?
A: 94 ± 23%

Q: Which cell growth does the source give for `NC1(C(=O)O)CCCC1` here?
A: 84.9 ± 15%

Q: With `CN(C)c1cccc(/C=C(\C#N)c2ccccc2)c1` as the compound, how does the cell growth read?
A: 66.6 ± 7.2%

Q: `O=C1C=C(NCCc2ccccc2)c2ccccc2C1=O` was tested. Which cell growth did it give?
A: 57.3 ± 10%

Q: `CN(C)[C@H]1CCC2[C@@H]3CCC4C[C@@H](NC(=O)NC(Cc5ccccc5)c5nccs5)CC[C@]4(C)C3CC[C@@]21C` (some centres not stated) was tested. Which cell growth did it give?
A: 76.9 ± 20%

Q: How did the cell growth turn out when `Cc1c(N=Cc2ccc(N(CCC#N)CCC#N)cc2)c(=O)n(-c2ccccc2)n1C` was run?
A: 133 ± 36%

Q: `Cc1ccc(C2NC(=O)c3ccccc3N2)s1` (configuration not stated) was tested. Which cell growth did it give?
A: 60.4 ± 16%

Q: For `OCc1ccc(-c2ccc(-c3ccc(CO)s3)o2)s1`, which cell growth is on record?
A: 92.2 ± 21%

Q: Which cell growth does the source give for `CCCCCCCC/C=C\CCCCCCCC(=O)O` here?
A: 124 ± 36%

Q: `CO[C@H]1/C=C\C=C(/C)C(=O)NC2=CC(=O)C(N)=C(C[C@@H](C)C[C@H](OC)[C@H](O)[C@@H](C)/C=C(\C)[C@@H]1OC(N)=O)C2=O` was tested. Which cell growth did it give?
A: 29.6 ± 4.9%

Q: With `COc1c2c(c(OC)c3c1c(=O)c1ccccc1n3C)OCO2` as the compound, how does the cell growth read?
A: 97.8 ± 12%

Q: With `CC1=NC(C(C)C)C(=O)O1` (configuration not stated) as the compound, how does the cell growth read?
A: 122 ± 74%

Q: For `O=c1c(O)c(-c2ccc(O)c(O)c2)oc2cc(O)ccc12`, which cell growth is on record?
A: 94.3 ± 22%

Q: Which cell growth does the source give for `CC1=CC(=C(c2ccc(N)cc2)c2ccc(N)cc2)C=CC1=N` here?
A: 50.4 ± 6.5%

Q: How did the cell growth turn out when `CC(=O)NC1C(OCc2ccccc2)OC(CO)C(O)C1OC(C)C(=O)NC(C(=O)NC(CCC(=O)NCCCCNc1c2ccccc2nc2cccc([N+](=O)[O-])c12)C(N)=O)C(C)C` (configuration not stated) was run?
A: 105 ± 21%
